Measurements reported in PubChem BioAssay AID1246 (Columbia University Molecular Screening Center, 2008).
About 840 (0.7%) of roughly 120,000 compounds were called active.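 How the source made its calls: active means inhibition above the batch mean plus 3 SD, and confirmed as a hit on visual image review (cut at about 43% in these data); inconclusive means passes the inhibition cutoff but fails visual image review; inactive means the rest.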 The sample as a whole holds a higher share of actives than the screen did.

assay: E-selectin induction blockers in HUVEC – imaging, immunofluorescence, high content, primary screen (AID 1246); conditions: HUVEC TNFa-induced E-selectin immunofluorescence, at 2 µM, stronger effect = higher value;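 further: 0% = TNF-stimulated DMSO wells and 100% = unstimulated control wells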

Compound | inhibition
CCCNC(=S)N1CCCC(c2nc3ccccc3[nH]2)C1 (stereo not drawn) | -49% (inactive)
CC1COc2ccccc2N1S(=O)(=O)c1ccccc1 (stereo not drawn) | 10% (inactive)
CCN1CCN(CC(=O)Nc2sc3c(c2C#N)CCC3)CC1 | 9.33% (inactive)
CCOC(=O)c1c(-c2ccc(C)cc2C)csc1NC(=O)CSc1nnnn1C | -25.1% (inactive)
COc1ccccc1CCNC(=O)c1cnccn1 | 70.2% (active)
O=C(Oc1cccc(N2C(=O)C3C4c5ccccc5C(c5ccccc54)C3C2=O)c1)c1ccco1 (stereo not drawn) | 13.7% (inactive)
O=C(CCSc1ccccc1)N1CCN(c2ccccc2F)CC1 | -7.82% (inactive)
COc1ccc2c(c1OC)C(=O)OC2Nc1nc(-c2ccccc2)cs1 (stereo not drawn) | 36.5% (inactive)
O=c1cc(O)c(-c2cccc(C(F)(F)F)c2)c(Cl)[nH]1 | 14.3% (inactive)
COc1ccc(NC(=O)c2c(C)oc3c2CCCC3)cc1 | 60.9% (active)
Cc1ccc(S(=O)(=O)N(C)C)cc1NC(=O)c1ccccc1Br | 21.2% (inactive)
COCc1cc(C(C)=O)ccc1OC | -4.6% (inactive)
Cc1cccc(C(=O)NNC(=O)c2cccc([N+](=O)[O-])c2)c1 | -0.72% (inactive)
Fc1ccccc1Cn1cnc(NC(=S)NCCc2ccccc2)n1 | -14.1% (inactive)
CC(=O)Nc1ccccc1Sc1ccc2c3c(cccc13)C(=O)N(c1ccc(C)cc1)C2=O | 62.1% (active)
COc1ccc(NC(=S)Nc2ccccc2Cl)cn1 | -66.9% (inactive)
Cn1c(-c2ccc(F)cc2)cnc1SCC(=O)NNC(=O)Cc1ccccc1 | -21.1% (inactive)
COc1ccc(C2CC(=O)n3c(nc4ccccc43)S2)cc1OC (stereo not drawn) | -0.21% (inactive)
CCn1c(SC)nc(O)c(C(c2ccc(OC)c(O)c2)c2c(O)nc(SC)n(CC)c2=O)c1=O | -24.8% (inactive)
CCOC(=O)c1nc(C)n(-c2ccc(Cl)cc2Cl)n1 | -32.4% (inactive)
Cc1cc(OC(=O)c2ccccc2)c([N+](=O)[O-])c(=O)[nH]1 | -11.2% (inactive)
C/C=N/NC(=O)CCCC(=O)N/N=C/C | -10.5% (inactive)
COCCNC(=O)/C(C#N)=C/c1nc(N(C)C)n(-c2ccc(F)cc2)c1Cl | 6.3% (inactive)
CCC(C)CN1CCC(CO)(Cc2ccccc2Cl)CC1 (stereo not drawn) | -16.5% (inactive)
Cn1cccc1C(C#N)c1ccccc1C#N (stereo not drawn) | 20.5% (inactive)

Compound | inhibition
COc1cc(/C=N/Nc2ccc(C)cc2)cc(Br)c1O | -4.64% (inactive)
COc1ccc(CN2CCNC(=O)C2CC(=O)N(C)Cc2ccccn2)cc1OC (stereo not drawn) | -8.81% (inactive)
COc1ccc(NC(=O)CCNS(=O)(=O)c2ccc3c(c2)c(=O)n(C)c(=O)n3C)cc1OC | -38.9% (inactive)
COc1cc(C=O)c(Br)cc1OCC(=O)NCc1ccccc1 | -19% (inactive)
COc1ccc(Cc2nnc(NS(=O)(=O)Cc3ccccc3)s2)cc1 | 55.2% (inactive)
CC1(c2ccccc2Cl)NC(=O)N(CC(=O)NC(=O)NCc2ccco2)C1=O (stereo not drawn) | 23.7% (inactive)
COc1ccc(C(=O)Nc2ccc(S(=O)(=O)NC(C)C)cc2)cc1 | -8.02% (inactive)
Cc1ccc(C(=O)N/C(=C\c2cccs2)C(=O)NCCc2ccccn2)cc1C | -0.32% (inactive)
O=C(CN(CC1CCCO1)C(=O)CNS(=O)(=O)c1ccc(F)cc1)NCc1ccco1 (stereo not drawn) | -15.3% (inactive)
Brc1cc(/C=N/n2cnnc2)oc1Br | -13.4% (inactive)
CCn1c(SCC(=O)NCc2ccco2)nnc1-c1ccc(N)cc1 | 69.4% (active)
COC(=O)C1=C(C)N(C)C(=O)NC1c1ccc([N+](=O)[O-])o1 (stereo not drawn) | 4.38% (inactive)
Cc1cccc(C)c1NC(=O)C1CCCN1C(=O)OC(C)(C)C (stereo not drawn) | -33.1% (inactive)
CC(Sc1nnc2c(n1)C1CCC2(C)C1(C)C)C(=O)Nc1ccccc1 (stereo not drawn) | 70.7% (active)
Cc1cc(C)n(Cc2cnc(N3CCOCC3)s2)n1 | 1.48% (inactive)
CCOC(=O)c1c(NC(=O)CSc2nnc(CNc3ccc(C)cc3C)o2)sc(C)c1C | 74.5% (active)
Cc1ccc(CNC(=O)c2cccnc2Cl)cc1 | -5.85% (inactive)
CC(=O)c1cccc(NC(=O)Nc2ccc(C)cc2)c1 | 8.52% (inactive)
COC(=O)Cn1cc(/C=C/[N+](=O)[O-])c2ccccc21 | -39.6% (inactive)
CC(=O)Oc1cccc(N2C(=O)CC(Nc3ccc(N4CCOCC4)cc3)C2=O)c1 (stereo not drawn) | -16.6% (inactive)
Cc1nc(-c2ccc(Cl)cc2)sc1C(=O)CBr | 24.5% (inactive)
COC(=O)c1c(C(=O)OC)c(-c2cccc(C)c2)n2c1CS(=O)C2 (stereo not drawn) | 58.3% (inactive)
O=C(N/N=C/c1cc2c(cc1Br)OCO2)C1COc2ccccc2O1 (stereo not drawn) | -17.4% (inactive)
COc1ccc(CS(=O)/C(Cl)=C(/Cl)C(=O)Nc2ccc(OC)nc2)cc1 (stereo not drawn) | 99.4% (active)
CCCOc1ccc(C(=O)NCCc2ccccc2)cc1 | -42.2% (inactive)

Compound | inhibition
CCOc1cc(-c2nc3cc(C)ccn3c2NCC2CCCO2)ccc1O (stereo not drawn) | -1.41% (inactive)
CCN1C(=O)/C(=c2\s/c(=C3\Sc4ccccc4N3C)c(=O)n2C)N(C)C1=S | -4.14% (inactive)
COC(=O)C(=Nc1ccccc1)/C(C(=O)C(=O)N(C)c1ccccc1)=C(\O)c1ccc(Cl)cc1 | -20.7% (inactive)
CCc1nnc(NC(=O)CCCSc2nc3ccccc3[nH]2)s1 | -35.3% (inactive)
COc1cccc(OCC(=O)NNC(=O)c2cnccn2)c1 | -0.48% (inactive)
COc1ccccc1CNC(=O)C1Cc2ccccc2C(=O)O1 (stereo not drawn) | -3.67% (inactive)
CCCNc1ncnc2sc(C)c(C)c12 | 99.7% (active)
O=C(CCCN1C(=O)c2cccc3cccc(c23)C1=O)N1CCN(Cc2ccc3c(c2)OCO3)CC1 | -25.6% (inactive)
CC(=O)c1ccc(-c2nnc(CCC(=O)N(C)Cc3cnc4ccccn34)o2)s1 | 4.22% (inactive)
O=S(=O)(/N=C(/Nc1ccccc1)c1ccccc1)c1cccs1 | 68.3% (active)
Cc1ccc(C)c(Cn2cnc3c(oc4ccccc43)c2=O)c1 | -10.7% (inactive)
CCCCN(CC(=O)NC(C)(C)C)C(=O)C(=O)Nc1ccc2c(c1)OCCO2 | -8.58% (inactive)
CCNC(=S)NNC(=O)c1ccc2ncccc2c1 | 9.15% (inactive)
Cc1cc(N2CCN(C)CC2)nc2ccc(NC(=S)N3CCOCC3)cc12 | 19.6% (inactive)
CCOC(=O)N1CCN(CCC(=O)Nc2cc(OC)ccc2OC)CC1 | -40.9% (inactive)
COc1ccc(C2N=C(N)N=C(N)N2c2ccccc2)cc1OC (stereo not drawn) | 62.9% (active)
CCc1ccccc1NC(=S)N(CCN1CCCCCC1)Cc1ccco1 | -12.7% (inactive)
Cc1cc(NC(=O)CCC(=O)N(CC(=O)NCC2CCCO2)c2ccccc2C)no1 (stereo not drawn) | 66.4% (active)
CC(CC(=O)C1C(C)C=CCC1(C)C)NNC(N)=O (stereo not drawn) | 13.4% (inactive)
Cc1ccc(N2CCN(/N=C/c3cccs3)CC2)cc1 | 58.4% (active)
O=C(O)CCC(=O)NCc1ccc2[nH]c3c(c2c1)CCCC3 | -12% (inactive)
COc1ccc(NC(=O)c2ccc(OC)cc2)cc1 | -30.5% (inactive)
Cn1c(=O)cc(OCCCC(=O)N2CCN(c3ccccn3)CC2)c2ccccc21 | -12.9% (inactive)
COc1ccc(-c2cc(C(F)(F)F)nc(NCc3cccnc3)n2)cc1 | 6.81% (inactive)
Cc1occc1C(=O)N1CCCc2ccccc21 | 19.4% (inactive)

Compound | inhibition
CC(=O)Oc1cccc(N2C(=O)C3CC=C(Cl)CC3C2=O)c1 (stereo not drawn) | 64.7% (active)
C/[N+]([O-])=C\c1ccc([N+](=O)[O-])o1 | -20.9% (inactive)
CCC(C)NC(=O)/C=C/c1ccc(S(=O)(=O)NCc2ccco2)cc1 (stereo not drawn) | 1.55% (inactive)
CC1CCC2(CC1)NC(=O)N(Cc1nnc(-c3cccs3)o1)C2=O (stereo not drawn) | -9.64% (inactive)
CCCCN(C(=O)/C=C/c1ccco1)c1c(N)n(CC(C)C)c(=O)[nH]c1=O | 7.93% (inactive)
O=C(Nc1ccnc(-c2ccncc2)n1)c1cccs1 | -27.2% (inactive)
CCOC(=O)c1sc(=NC(=O)/C=C/c2cccs2)n(C)c1C | -26.1% (inactive)
CC(=O)c1cnc(-c2ccccc2)s1 | -23.3% (inactive)
COc1ccc(-n2nnnc2SCc2nc(N)nc(N3CCOCC3)n2)cc1 | 61.2% (active)
O=C(O)CCn1c(SCc2cc(=O)n3ccccc3n2)nc2ccsc2c1=O | 7.79% (inactive)
CN(C)CC(C)(C)CNC(=O)c1cc(Br)cc(Br)c1O | 0.11% (inactive)
Clc1ccc(CN2CCN(/N=C/c3cccnc3)CC2)cc1 | -6.01% (inactive)
O=C(CC12CC3CC(CC(C3)C1)C2)NCc1ccco1 | 23.1% (inactive)
CC(=O)Nc1nc(N(C)C)nc(N(C)C)n1 | 13.8% (inactive)
CN1CCC(OC(=O)COc2ccc(Cl)cc2Cl)CC1 | 12.5% (inactive)
CC(=O)Nc1ccc(C(=O)OCC(=O)Nc2ccc([N+](=O)[O-])cc2C(F)(F)F)cc1 | -7.06% (inactive)
CN(CC(=O)Nc1ccccc1F)CC(=O)Nc1ccccc1Br | -9.64% (inactive)
CC(=O)c1ccc2c(ccc3ccccc32)c1 | 22.7% (inactive)
Cc1cc(C)c(C#N)c(SCC(=O)Nc2ccccc2)n1 | -29.3% (inactive)
O=C(NCc1nnc(SCC(=O)N2CCCc3ccccc32)o1)c1ccccc1F | -38.5% (inactive)
O=C(CCC(=O)Nc1ccccc1)N/N=C/c1ccccc1F | -1.59% (inactive)
Cc1ccc2c(Cl)c(C(=O)Nc3nn[nH]n3)sc2c1 | 13% (inactive)
COc1ccc(Cc2nnc(NC(=O)Cc3cccs3)s2)cc1 | 83.6% (active)
